Records with an inconclusive call do not appear. Activity calls are given as the source filed them. Unless noted, calls follow the shape of the dose curve; as a rule, active = well fitted curve in the direction sought with a large enough effect in the repeat runs; inconclusive = weak or mixed curves; inactive = no such curve, though single readings can be large; an effect the other way counts as inactive or inconclusive.

Assay [1] can be described thus: qHTS assay to identify small molecule agonists of the NFkB signaling pathway (AID 1159509; active = well fitted curve in the direction sought with a large enough effect in the signal ratio in the repeat runs, not every such curve was filed as active; the % refers to the signal ratio). Particulars: NFkB-bla ME-180 cells, beta-lactamase FRET ratio, 5 h; series mostly up to 61 µM. In a few lines: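 Pathway activation was measured in ME-180 cells stably expressing beta-lactamase under NF-kB response element control. Substrate cleavage was read as the 460/530 nm emission shift after 5 hr compound incubation.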

Assay [2] in a line: qHTS assay to identify small molecule agonists of the endoplasmic reticulum stress response signaling pathway (AID 1159516; active = well fitted activation curve with a large enough effect in the signal ratio in the repeat runs, not every such curve was filed as active; the % refers to the signal ratio). Particulars: ESRE-bla HeLa, ER stress beta-lactamase reporter, 5 h; series mostly up to 61 µM. A digest of the protocol: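 For this screen, HeLa cells stably carrying beta-lactamase under the ER stress response element received test compounds, positive controls or DMSO for 5 hr at 37 C; B/G FRET substrate was then added and dual-wavelength emission recorded.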
(In general: Quantitative high-throughput screening tests each substance at several concentrations.)

The nature of assay [3]: qHTS assay to identify small molecule antagonists of the retinoid-related orphan receptor gamma (ROR-gamma) signaling pathway - cell viability counter screen (AID 1159520). Also: nearly all actives have a fitted effect of over 50% in size. The note with it: Tet-on RORgamma CHO cells viability, ATP luminescence, 16 h; series mostly up to 92.4 µM. A digest of the protocol: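 Tet-on ROR gamma CHO cells were given compounds for 2 hr, then doxycycline hyclate at 1 uM final, and incubated 16 hr at 37 C. Viability was measured as ATP content by CellTiter-Glo luminescence.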

In assay [4] the target is Nuclear receptor ROR-gamma (Homo sapiens) (UniProt P51449). Description: qHTS assay to identify small molecule antagonists of the retinoid-related orphan receptor gamma (ROR-gamma) signaling pathway (AID 1159521; also: nearly all actives have a fitted effect of over 50% in size; also: potency is read from the fitted curve at half-maximal effect). The note with it: Tet-on RORgamma CHO cells, RORE-luciferase, 16 h; series mostly up to 92.4 µM. In a few lines:
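Luminescence readout (ONE-Glo, 30 min RT) after 16 h doxycycline induction; loss of signal scored as antagonism. CHO cells with TET-inducible RORγ and RORE-LUC reporter; compounds added 2 h before 1 uM final doxycycline.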

Assay [5] can be described thus: qHTS assay to identify small molecule agonists of the RXR signaling pathway - cell viability counter screen (AID 1159529). Also: nearly all actives have a fitted effect of over 50% in size. Also: potency is read from the fitted curve at half-maximal effect. The note with it: RXR-alpha-bla HEK293T viability, CellTiter-Glo, 16 h; series mostly up to 76.8 µM. A digest of the protocol: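 Luminescence from CellTiter-Glo (30 min, RT) measured viability in the same wells as the beta-lactamase reporter readout. Cells: GeneBLAzer RXR-alpha HEK 293T, 2% charcoal-stripped FBS. Compound exposure 16 hr, 37 C.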

A short description of assay [6]: qHTS assay to identify small molecule antagonists of the retinoid acid receptor (RAR) signaling pathway - cell viability counter screen (AID 1159551). Also: nearly all actives have a fitted effect of over 35% in size. Also: potency is read from the fitted curve at half-maximal effect. Particulars: C3RL4 cells viability, ATP luminescence (CellTiter-Glo), 6 h; series mostly up to 92.4 µM. A digest of the protocol: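 Measured by luminescent ATP detection, viability reflects C3RL4 cells treated 6 h at 37 C with test chemicals in the presence of 1 uM (final) retinol.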

A short description of assay [7]: qHTS assay to identify small molecule antagonists of the retinoic acid receptor (RAR) signaling pathway (AID 1159552; also: nearly all actives have a fitted effect of over 50% in size; also: potency is read from the fitted curve at half-maximal effect). The note with it: C3RL4 RARE luciferase reporter, retinol-stimulated, 6 h; series mostly up to 92.4 µM. In a few lines: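 Luminescence from a RARE luciferase reporter in C3RL4 cells served as read-out. Cells received compounds together with 1 uM final retinol and incubated 6 hr at 37 C before detection reagent was added for 30 min at room temperature.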

A short description of assay [8]: qHTS assay to identify small molecule agonists of the retinoic acid receptor (RAR) signaling pathway (AID 1159553). Also: potency is read from the fitted curve at half-maximal effect. The note with it: C3RL4 RARE luciferase reporter, agonist, 6 h; activation: at 73.3 µM (top of the series). A digest of the protocol: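 6 hr compound exposure (DMSO vehicle) of overnight-plated C3RL4 RARE-luc cells at 37 C; luminescence quantified after 30 min RT with luciferase reagent.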

Assay [9] in a line: qHTS assay to identify small molecule agonists of the endoplasmic reticulum stress response signaling pathway - cell viability counter screen (AID 1159517; calls by dose curve; also: nearly all actives have a fitted effect of over 50% in size; also: potency is read from the fitted curve at half-maximal effect). Particulars: ESRE-bla HeLa viability, CellTiter-Glo luminescence, 5 h; series mostly up to 61 µM. In a few lines: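 In parallel with the ESRE reporter read, cytotoxicity was scored by CellTiter-Glo luminescence (30 min, room temperature) on HeLa ESRE-bla cells dosed for 5 hr.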

The nature of assay [10]: qHTS assay to identify small molecule antagonists of the vitamin D receptor (VDR) signaling pathway - cell viability counter screen (AID 743225). Also: nearly all actives have a fitted effect of over 50% in size. Also: potency is read from the fitted curve at half-maximal effect. The note with it: VDR-bla HEK293T viability, CellTiter-Glo luminescence, 16 h; series mostly up to 61 µM. A digest of the protocol: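 Viability counter screen run in the same wells as the beta-lactamase reporter assay: HEK 293T VDR-UAS-bla cells, 16 h compound exposure at 37C with 3 nM (final) 1-alpha,25-dihydroxyvitamin D3. CellTiter-Glo luminescence, 30 min, room temperature.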

Assay [11] can be described thus: qHTS assay to identify small molecule agonists of the AP-1 signaling pathway - cell viability counter screen (AID 1159525; calls by dose curve; also: nearly all actives have a fitted effect of over 55% in size). The note with it: ME-180 AP-1-bla cells viability, ATP luminescence, 5 h; series mostly up to 76.8 µM. A digest of the protocol: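 Same-well cytotoxicity counter screen of the Tox21 10K library in ME-180 cells. The readout is ATP-dependent luminescence after 5 h compound treatment. Data are normalised to DMSO and tetra n-octyl ammonium bromide controls.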

A short description of assay [12]: qHTS assay to identify small molecule agonists of the AP-1 signaling pathway (AID 1159526; calls by dose curve; also: potency is read from the fitted curve at half-maximal effect). Particulars: ME-180 (cervical carcinoma) AP-1-bla reporter, beta-lactamase FRET ratio, 5 h; series mostly up to 76.8 µM.
For assay [13], the target named is Retinoic acid receptor RXR-alpha (Homo sapiens) (UniProt P19793). Description: qHTS assay to identify small molecule agonists of the RXR signaling pathway (AID 1159527; calls by dose curve; also: nearly all actives have a fitted effect of over 35% in size). The note with it: HEK293T RXRa-UAS-bla, beta-lactamase ratio, 16 h; series mostly up to 76.8 µM. In a few lines: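 Agonist mode; 9-cis retinoic acid positive control. HEK 293T UAS-bla reporter cells, 2% charcoal-stripped FBS, 16 hr compound exposure at 37 C/5% CO2. LiveBLAzer B/G FRET substrate 2 hr RT; ex 405, em 460/530 nm.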
Sequence of Retinoic acid receptor RXR-alpha (Homo sapiens) (P19793 whole entry, looked up): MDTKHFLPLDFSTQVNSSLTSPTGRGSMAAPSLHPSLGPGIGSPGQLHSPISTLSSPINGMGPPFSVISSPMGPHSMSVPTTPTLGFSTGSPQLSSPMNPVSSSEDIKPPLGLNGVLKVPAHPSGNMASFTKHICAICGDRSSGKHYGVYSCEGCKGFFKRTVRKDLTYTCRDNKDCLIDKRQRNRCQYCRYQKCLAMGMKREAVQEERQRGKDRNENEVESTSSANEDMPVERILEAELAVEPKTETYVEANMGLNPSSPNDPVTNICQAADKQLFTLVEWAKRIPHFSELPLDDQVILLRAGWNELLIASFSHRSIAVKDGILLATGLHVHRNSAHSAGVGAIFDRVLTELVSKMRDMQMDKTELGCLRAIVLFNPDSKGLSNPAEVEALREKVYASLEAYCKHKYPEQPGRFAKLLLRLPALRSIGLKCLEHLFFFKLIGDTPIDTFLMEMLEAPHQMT

As to `C=Cc1ccc(S(=O)(=O)O)cc1`, the Potency result in assay [1], in assay [2], in [3], in [4], in assay [5] and in assay [6] was “inactive” in each case. Besides, the Potency result in [7] and in [8] was “inactive” in each case.
On to `CS(=O)(=O)c1ccc(-c2cn3ccccc3n2)cc1`, for which the Potency result in assay [1], in [2], in [4] and in assay [7] was “inactive” each time. The Potency was 23.9 µM (active) in [9], 11.9 µM (active) in assay [6] and 1.68 µM (active) in assay [8].
Turning to `C=C(C)C(=O)OCCCCCCCCCCCCC`, the Potency result in assay [10], in [1], in assay [2], in assay [3], in [4] and in [11] was “inactive” each time. The Potency result in assay [12], in [13], in assay [5], in [6], in assay [7] and in assay [8] was “inactive” in each case.
For the molecule `O=C(O)c1cccc(-c2noc(-c3ccccc3F)n2)c1`, the Potency result in [1], in [2], in assay [3], in [12], in assay [5] and in [6] was “inactive” in each case. The Potency in assay [7] is 0.422 µM (active); in [8], 0.003 µM (active).
As for `C(=C\c1ccccc1)/c1ccccc1`, the Potency entry in assay [1], in assay [2], in assay [3], in assay [4], in [11] and in [12] was “inactive” in each case. Also, the Potency result in assay [13], in assay [5], in [6] and in assay [7] was “inactive” each time. Further, the Potency in assay [8] is 8.56 µM (active).
In the case of `C=CC(=O)[O-].C=CC(=O)[O-].[Zn+2]`, the Potency entry in [10], in assay [1], in [9], in assay [3], in assay [4] and in assay [11] was “inactive” throughout. Besides, the Potency entry in assay [5], in assay [6] and in assay [7] was “inactive” each time.
Take `CN1CCCC(CC2c3ccccc3Sc3ccccc32)C1` (stereo not given): the Potency entry in assay [1], in [2], in assay [9], in assay [11] and in [6] was “inactive” throughout. The Potency in assay [12] is 16.9 µM (active).
In the case of `C1COC1`, the Potency entry in assay [10], in assay [1], in assay [2], in assay [3], in assay [4] and in assay [11] was “inactive” each time. For the same molecule, the Potency result in assay [12], in [13], in [5], in assay [6] and in assay [7] was “inactive” throughout.
For `O=C1NC(=O)c2cc([N+](=O)[O-])ccc21`, the Potency result in assay [10], in assay [1], in assay [9], in assay [3], in assay [4] and in [11] was “inactive” throughout. The Potency entry in assay [13], in [5], in [6], in assay [7] and in assay [8] was “inactive” each time.
Take `O=C=Nc1ccc(Cl)c(Cl)c1`: the Potency entry in assay [1], in [9], in assay [3], in assay [4], in assay [11] and in assay [12] was “inactive” each time. Besides, the Potency entry in assay [13], in assay [6], in assay [7] and in assay [8] was “inactive” throughout.
Take `CC(=O)NC1(c2cccc(F)c2)CCN(CC[C@@]2(c3ccc(Cl)c(Cl)c3)CN(c3ccccc3)C(=O)CO2)CC1`: the Potency in [10] was 43.8 µM (active); in [4], 38.7 µM (active); in assay [5] it was 19.6 µM (active); in assay [7], 43.4 µM (active). For the same molecule, the Potency entry in assay [1], in assay [2], in assay [11], in [12], in [6] and in assay [8] was “inactive” throughout.
As to `CCC=CC#N`, the Potency result in assay [1], in [2], in assay [9], in assay [11], in [12] and in [13] was “inactive” throughout. Also, the Potency result in assay [5] and in assay [6] was “inactive” in each case.
In the case of `C=CC(C)(CCC=C(C)C)OC(=O)CC(C)C` (stereo not given), the Potency result in [10], in [1], in assay [9], in assay [3], in assay [4] and in assay [11] was “inactive” throughout. The Potency result in assay [12], in assay [13], in assay [5], in [6], in [7] and in [8] was “inactive” in each case.
Turning to `Oc1cc2c(cc1O)[C@H]1c3ccc(O)c(O)c3OC[C@@]1(O)C2`, the Potency entry in [10], in assay [1], in assay [9], in assay [3], in [11] and in assay [12] was “inactive” throughout. Also, the Potency result in [13], in assay [5], in assay [6] and in [7] was “inactive” each time. Moreover, the Potency was 13.9 µM (active) in assay [4] and 55.1 µM (active) in assay [8].

These data come from PubChem BioAssay (Tox21).
